Measured values: ChEMBL document CHEMBL3988442, “University of Dundee, Small-Polar-MMV Screening Library” (2021)
Screen size: about 48,000 compounds; about 13,000 (27%) showed an effect of 50% or more. The list shows a part of the results.

System: Wolbachia pipientis
Experiment: Anti-Wolbachia Cell-Based Screen
Type: functional
Set-up: scale not given: in the data most compounds retested in dose-response had high values
Conditions: 5 µM

Compound | Percent Effect [%]
Cc1cnc(-c2cccc(-c3ccn(CCCO)n3)c2)nc1N(C)C | 89.78
CCCNC(=O)c1ccc(NC(=O)NC(C)c2ccccn2)cc1 (stereo not drawn) | -5.222
CC[C@H]1CN(C(=O)c2cccnc2)CC[C@H]1CC(=O)NCCOC | -6.846
Cn1cnc2c1C(C(=O)N1CCCO1)N(C(=O)c1ccccc1)CC2 (stereo not drawn) | -3.517
COCCN(Cc1ccc(F)cc1Cl)C(=O)c1cc[n+]([O-])cc1 | -5.927
O=C(Nc1ccccc1F)N1CCN(Cc2noc(C3CC3)n2)CC1 | 0.2085
Cc1nn(C)c2nc(NC3CCNCC3)sc12 | 10.32
Cc1cc(C2CCCN(C(=O)COc3cc(F)ccc3F)C2)n[nH]1 (stereo not drawn) | -12.04
O=C(NCC1CCOCC1)[C@@H]1CC[C@@H]2[C@@H](CCN2Cc2ccncc2)O1.O=C(O)C(F)(F)F.O=C(O)C(F)(F)F | 108.2
CCc1ccc(CN(CC)Cc2ccc(S(=O)(=O)NC)cc2)cc1 | -10.93
Cc1nc(CNC(=O)NC2CCN(c3cccc(Cl)c3)C2)no1 (stereo not drawn) | 1.056
COc1ccsc1C(=O)NC1CCN(c2ccc(C#N)cc2)CC1 | -30.88
Cc1oc(NC(=O)C(C)N2CCN(C(=O)C3CC3)CC2)c(C#N)c1C (stereo not drawn) | 9.3
CN1CCCc2cc(CNC(=O)c3cccnc3O)ccc21 | 90.33
Cc1ccc(C(=O)N[C@H]2CN(CCO)C[C@@H]2C2CC2)cc1Cl | 4.454
CC(OCC(F)(F)F)C(=O)N1CCCCC1 (stereo not drawn) | -2.646
O=C(C1CCCOC1)N1CCc2ccc(F)cc21 (stereo not drawn) | -7.553
CC(C)c1nnc2ccc(N3CCC(C(=O)Nc4nccs4)CC3)nn12 | 11.38
CC(C)CN1CCN(S(=O)(=O)c2cn(C)cn2)[C@H]2CS(=O)(=O)C[C@H]21 | -0.9827
Cn1cc(CCC(=O)N2CCN(Cc3ccncc3)CC2)cn1 | -1.736
CCCSc1ncc(C2CC(=O)NCc3nc4ccccn4c32)cn1 (stereo not drawn) | 2.221
Cn1ccc(C(=O)Nc2nc(-c3ccc(Cl)cc3)n[nH]2)cc1=O | 5.787

Compound | Percent Effect [%]
Cc1cccc(CN2CCCC3(CCN(C4CCSCC4)C3)C2=O)c1 (stereo not drawn) | -3.098
COc1cccc(CNCCc2cc(F)cc3c2OCOC3)c1 | -0.9463
CCC(CO)N(Cc1ccco1)Cc1c(C)nn(C)c1Cl (stereo not drawn) | 113.8
COc1cccc(CNc2cc(C)nc(-c3ccncc3)n2)c1OC | -14.13
CN(C)C(=O)CCCS(=O)(=O)Cc1cc(Cl)c2c(c1)OCCO2 | 4.566
OCc1cccc(CNCc2cccc3c2OCCO3)c1 | 91.71
O=C(COc1ccc(C(F)(F)F)cc1)NS(=O)(=O)c1cccnc1 | -2.745
CCOCC(=O)Nc1ncc(I)cc1C | -8.606
CC(=O)CCC(=O)N1CCC2(CC1)N=C(CCC(C)C)NC2=O | -5.676
Cc1cc(CN(C)C(=O)C(c2cccnc2)N2CCOCC2)n[nH]1 (stereo not drawn) | -3.091
O=C(Nc1cc(C(F)(F)F)c[nH]c1=O)C1CCNCC1 | 76.16
CS(=O)(=O)NCc1noc2c1CN(C(=O)C1CC1)CC2 | 103.2
CN(C)C(=O)c1cccnc1-c1ccc2c(c1)OCO2 | -0.5608
CCN1C[C@H]2CCN(C(=O)NC3CCCC3)CC[C@H]2S1(=O)=O | 7.84
Cc1nnc2n1CCN(CC(=O)Nc1cc(C(C)C)no1)C2 | 1.962
COc1ccc(CCC(=O)N2CCCC(n3cncn3)C2)cc1 (stereo not drawn) | 106.9
COCCN1C[C@H]2CCN(C(C)=O)CC[C@H]2S1(=O)=O | -12.61
CCOc1ccc(-c2nc(C(=O)NCC3CCOC3)cs2)cc1 (stereo not drawn) | 120.1
CNC(=O)c1nc2c(s1)CCN(C(=O)c1cccnc1)CC2.O=C(O)C(F)(F)F | -13.23
CC(=O)Nc1ccccc1Sc1nc(Br)nn1C | 114.6
CN(C)CC(=O)N1Cc2cc(-c3cc[nH]n3)ccc2C1c1cnco1 (stereo not drawn) | -12.12
CN(Cc1nnc2ccccn12)C(=O)CC1CCCCC1 | -9.634

Compound | Percent Effect [%]
CC(=O)c1cc(C(=O)NC2(c3ccc(Br)cc3)CC2)n(C)c1 | -0.634
FC(F)(F)CCc1ccnc(N[C@H]2CC[C@H](n3cnnc3)CC2)n1 | -3.85
Cc1nc(CN(C)C(=O)c2ccc(Cn3cnnn3)cc2)cs1 | -19.39
CCN(Cc1cccc(F)c1)Cc1nc2c(cnn2C)c(=O)[nH]1 | 117.6
O=C(c1ccnc(-n2cnnc2)c1)N1CCCC2(CCOC2)C1 (stereo not drawn) | 13.33
CS(=O)(=O)c1cnc(N2CCCC2)nc1C1CCN(C(=O)C2CC2)CC1 | 114.1
CCOCCOc1ccccc1C(=O)N1CCCC(c2ncc[nH]2)C1 (stereo not drawn) | -24.68
CCOCc1cnc2n1CCN(C(=O)c1ccoc1C)C2C (stereo not drawn) | 98.54
Cc1nc(C)n(CC2CN(Cc3cccc(C(N)=O)c3)CCO2)n1 (stereo not drawn) | -4.426
COCCn1ccnc1C1CCCN(c2ncnc3c2CCC3)C1 (stereo not drawn) | -0.4091
Cc1ccn(-c2ccccc2NCc2scnc2C)n1 | -9.292
Cc1cnc(CNc2ccccc2CN(C)C(=O)c2cccs2)o1 | 6.302
Clc1ccc(CN2CCN(Cn3nccc3-c3cccnc3)CC2)s1 | 6.087
CCS(=O)(=O)N1CCC2(CC1)CN(C(=O)N(C)C)Cc1ccccc12 | -41.7
COc1cc(Cl)cc(CN2CCCC(N3CCOCC3)C2)c1OC (stereo not drawn) | 106.9
CCn1cc2c(n1)CN(C(=O)c1ccncc1)CC2COCC1CC1.O=C(O)C(F)(F)F (stereo not drawn) | 20.52
CC(C)CC(C#N)NC(=O)CCNC(=O)C(C)(C)C (stereo not drawn) | 9.809
CC(C)n1cnnc1CN(C)Cc1cnc(-c2ccccn2)nc1 | 11.81
O=C(C1CCC1)N1CCCC(c2cccc(-n3ccnc3)n2)C1 (stereo not drawn) | 120
Cc1cc(-c2cc(C3CCOC3)c(C#N)c(N)n2)ccc1Cl (stereo not drawn) | 25.02
CC(C)(C)CC(=O)N1CC[C@@H]2[C@H](CC1)N(S(C)(=O)=O)CCS2(=O)=O | -4.617
O=C(C1CCC1)N1CCC(=O)N(C2CC2)Cc2cc(F)ccc21 | 89.78

Compound | Percent Effect [%]
CCNC(=O)CN1CCC(c2cc(OC)cc(OC)c2)C1 (stereo not drawn) | -11.46
O=C(c1ccc[nH]1)N1CCCC1c1nc(-c2ccccc2)n[nH]1 (stereo not drawn) | 3.184
Cc1nn(C)c2ncc(NC(=O)N(C)Cc3cnn(C)c3)cc12 | 3.959
CN(C)CCCC(=O)NC1CC(C)(C)Cc2nc(C(C)(C)C)ncc21 (stereo not drawn) | 112.6
O=c1cc(CN2CCCC(CCc3c(F)cccc3F)C2)[nH]c(=O)[nH]1 (stereo not drawn) | -9.358
Cc1ccc(CN2CCOC3(COCCN(Cc4ccncc4)C3)C2)o1.O=C(O)C(F)(F)F.O=C(O)C(F)(F)F.O=C(O)C(F)(F)F (stereo not drawn) | -16.88
CCCc1nc(C(=O)N(C)Cc2cnn(-c3cccc(OC)c3)c2)cs1 | -14.16
CC(=O)N(C)CC(=O)NCC1(c2c(F)cccc2F)CCCC1 | 20.23
O=C(NCc1cc(=O)n2c(n1)CN(CC1CCOC1)CCC2)C1CC1.O=C(O)C(F)(F)F (stereo not drawn) | -7.493
O=C(NCCc1cccs1)[C@]12COC[C@H]1CN(Cc1ccccn1)C2.O=C(O)C(F)(F)F.O=C(O)C(F)(F)F | -75.28
Cc1ccc(Cl)cc1NC(=O)C1CC(=O)N(Cc2ccccn2)C1 (stereo not drawn) | -6.487
O=C(Cc1cccs1)NCC1Cn2nnc(-c3ccoc3)c2CO1 (stereo not drawn) | 6.925
Cl.c1cc(NCc2ccncc2)nc(C2CCCNC2)c1 (stereo not drawn) | 93.58
c1cc(CNc2ncc(-c3cnccn3)c(C3CC3)n2)ccn1 | 244.3
CC(C)[C@@H]1CN(c2ccc(C(F)(F)F)cn2)C[C@H]1NS(C)(=O)=O | -16.11
CN(C)c1ncc(NS(=O)(=O)c2ccc(OC(F)(F)F)cc2)cn1 | 123.3
O=C(c1cc[nH]n1)N(Cc1cccc(O)c1)CC1CC1 | -5.824
O=C(O)c1cc(-c2ccc3c(c2)OCO3)cc(S(=O)(=O)NC2CC2)c1 | 1.562
COc1c(C)cnc(CN(C)C(=O)c2ccccn2)c1C | 13.08
COc1ccc(Nc2nc3c(C)nn(C)c3c(=O)n2C)c(OC)c1 | -1.628
CCCC(=O)NCc1ccc(N2CCCCC2)cc1 | -2.635
Cc1ccc(C)c(OC2CCN(C(=O)c3ccc(C)[nH]c3=O)CC2)c1 | -1.4
